According to PubChem BioAssay (EPA / NIEHS):
The source made the active and inactive calls. How the source made its calls: active means hit-call score of the fitted dose curve at least 0.9, where 1 is the maximum; inactive means score below 0.9.

How the values were obtained:
Conditions in all cases: mRNA level, 48 h; actives raise or lower the signal
[1] = read-out: Peroxisomal acyl-coenzyme A oxidase 1 (ACOX1) gene, ACOX1 (gene 51); test: LTEA_HepaRG_ACOX1: Life Technologies and Expression Analysis (LTEA) Assay for Peroxisomal acyl-coenzyme A oxidase 1 (ACOX1) gene using HepaRG (AID 2283467)
Procedure, shortened: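 Human HepaRG hepatic cultures, 48 h treatment with test chemicals up to 100 uM. ACOX1 expression read by qRT-PCR relative to 0.5% DMSO vehicle.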

[2] = read-out: Alkaline Phosphatase, Placental (ALPP) gene, ALPP (gene 250); test: LTEA_HepaRG_ALPP: Life Technologies and Expression Analysis (LTEA) Assay for Alkaline Phosphatase, Placental (ALPP) gene using HepaRG (AID 2283468)
Procedure, shortened: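 HepaRG, 48 h plating then 48 h dosing, serum-free induction medium, 0.5% DMSO. 8 conc, half-log, max 100 uM, duplicates. Endpoint: ALPP transcript by qRT-PCR, housekeeping-normalized; gain or loss fitted vs DMSO.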

[3] = read-out: Bcl-2 (BAD) gene, BAD (gene 572); test: LTEA_HepaRG_BAD: Life Technologies and Expression Analysis (LTEA) Assay for Bcl-2 (BAD) gene using HepaRG (AID 2283469)
Procedure, shortened: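 Activity values reflect up- or down-regulation of BAD mRNA in human HepaRG hepatic cells treated 48 h in serum-free medium, with eight-point half-log dosing capped at 100 uM and 0.5% DMSO vehicle.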

[4] = read-out: Bcl-2 (BAX) gene, BAX (gene 581); test: LTEA_HepaRG_BAX: Life Technologies and Expression Analysis (LTEA) Assay for Bcl-2 (BAX) gene using HepaRG (AID 2283470)
Procedure, shortened: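 Human HepaRG cells treated in duplicate for 48 h across eight concentrations (max 100 uM, 0.5% DMSO); BAX expression measured by qRT-PCR.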

[5] = read-out: adenosine kinase (ADK) gene, ADK (gene 132); test: LTEA_HepaRG_ADK: Life Technologies and Expression Analysis (LTEA) Assay for adenosine kinase (ADK) gene using HepaRG (AID 2283471)
Procedure, shortened: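 Read-out is ADK transcript level measured by qRT-PCR and normalised to three housekeeping genes. Cells are human HepaRG, dosed for 48 h at up to 100 uM in 0.5% DMSO. Gain or loss of signal is fitted against DMSO controls.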

[6] = read-out: Alpha-fetoprotein (AFP) gene, AFP (gene 174); test: LTEA_HepaRG_AFP: Life Technologies and Expression Analysis (LTEA) Assay for Alpha-fetoprotein (AFP) gene using HepaRG (AID 2283472)
Procedure, shortened: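 Measures AFP mRNA change in HepaRG after 48 h chemical exposure (8 half-log concentrations, highest 100 uM, 0.5% DMSO). Fold change relative to DMSO, fitted in both directions.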

[7] = read-out: Apolipoprotein A-V (APOA5) gene, APOA5 (gene 116519); test: LTEA_HepaRG_APOA5: Life Technologies and Expression Analysis (LTEA) Assay for Apolipoprotein A-V (APOA5) gene using HepaRG (AID 2283474)
Procedure, shortened: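 Readout is APOA5 transcript level by qRT-PCR on Fluidigm dynamic arrays, normalized to three housekeeping genes. HepaRG cultures received chemicals for 48 h at up to 100 uM (half-log steps, 0.5% DMSO), with gain or loss scored relative to DMSO.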

[8] = read-out: Apoptosis regulator Bcl-2 (Homo sapiens) (UniProt P10415); test: LTEA_HepaRG_BCL2: Life Technologies and Expression Analysis (LTEA) Assay for Bcl-2 gene using HepaRG (AID 2283475);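 further: BCL2 transcript by TaqMan qRT-PCR normalised to ACTB GAPDH and POLR2A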
Procedure, shortened: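 Each chemical was tested in duplicate on HepaRG cultures held in serum-free induction medium for 48 h, highest concentration 100 uM with half-log dilutions. Transcript levels came from multiplexed qRT-PCR, normalised to housekeeping genes; activity was scored in either direction relative to DMSO.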

[9] = read-out: Bcl-2 (BID) gene, BID (gene 637); test: LTEA_HepaRG_BID: Life Technologies and Expression Analysis (LTEA) Assay for Bcl-2 (BID) gene using HepaRG (AID 2283476)
Procedure, shortened: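 Assay used HepaRG hepatic cells treated 48 h in serum-free medium with half-log dilutions from 100 uM. Endpoint: BID mRNA, qRT-PCR, normalized to ACTB/GAPDH/POLR2A.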

Caspase-3 (Homo sapiens) = Caspase-3 (Homo sapiens) (UniProt P42574); test: LTEA_HepaRG_CASP3: Life Technologies and Expression Analysis (LTEA) Assay for cysteine-aspartic acid protease (CASP3) using HepaRG (AID 2283477)
Procedure, shortened: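 Read-out is CASP3 mRNA level by TaqMan qRT-PCR in human HepaRG cells after 48 h chemical exposure. Eight half-log concentrations topping at 100 uM were tested in 0.5% DMSO; gain or loss was fitted relative to DMSO.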

[10] = read-out: Cytochrome P450 (CYP24A1), CYP24A1 (gene 1591); test: LTEA_HepaRG_CYP24A1: Life Technologies and Expression Analysis (LTEA) Assay for Cytochrome P450 (CYP24A1) using HepaRG (AID 2283478)
Procedure, shortened: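 HepaRG, 48 h chemical exposure, 8-pt half-log CRC from 100 uM, 0.5% DMSO vehicle, duplicates. Endpoint: CYP24A1 mRNA by Fluidigm TaqMan qRT-PCR, normalized ACTB/GAPDH/POLR2A; gain/loss fit vs DMSO.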

[11] = read-out: Cytochrome P450 (CYP1A2), CYP1A2 (gene 1544); test: LTEA_HepaRG_CYP1A2: Life Technologies and Expression Analysis (LTEA) Assay for Cytochrome P450 (CYP1A2) using HepaRG (AID 2283479)
Procedure, shortened: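 CYP1A2 transcript induction or loss, quantified by Fluidigm qRT-PCR against three housekeeping genes, was fitted bidirectionally against 0.5% DMSO controls. Human HepaRG cells received eight half-log concentrations from 100 uM over 48 h.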

[12] = read-out: cysteine-aspartic acid protease (CASP8), CASP8 (gene 841); test: LTEA_HepaRG_CASP8: Life Technologies and Expression Analysis (LTEA) Assay for cysteine-aspartic acid protease (CASP8) using HepaRG (AID 2283480)
Procedure, shortened: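 Concentration-response in duplicate up to 100 uM (half-log steps, 0.5% DMSO) on differentiated HepaRG cultures for 48 h. Expression change of CASP8 mRNA is determined by TaqMan qRT-PCR with housekeeping-gene normalization.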

[13] = read-out: Cytochrome P450 (CYP2B6), CYP2B6 (gene 1555); test: LTEA_HepaRG_CYP2B6: Life Technologies and Expression Analysis (LTEA) Assay for Cytochrome P450 (CYP2B6) using HepaRG (AID 2283481)
Procedure, shortened: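 HepaRG cells plated 48 h, switched to serum-free induction medium, then dosed 48 h (8 points, half-log from 100 uM, 0.5% DMSO). RNA isolated; CYP2B6 expression measured by qRT-PCR; gain or loss fitted relative to DMSO.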

[14] = read-out: Cytochrome P450 2C19 (Homo sapiens) (UniProt P33261); test: LTEA_HepaRG_CYP2C19: Life Technologies and Expression Analysis (LTEA) Assay for CYP2C19 using HepaRG (AID 2283482)
Procedure, shortened: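 Transcript levels of CYP2C19 were quantified by qRT-PCR after HepaRG cells were treated for 48 hours with test chemicals up to 100 uM (eight half-log concentrations, 0.5% DMSO vehicle). Gain or loss of signal was fitted relative to DMSO.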

CYP2C8 (gene 1558) = test: LTEA_HepaRG_CYP2C8: Life Technologies and Expression Analysis (LTEA) Assay for CYP2C8 using HepaRG (AID 2283483)
Procedure, shortened: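 This is a transcriptional endpoint in HepaRG cultures: 48 h exposure, highest concentration 100 uM. CYP2C8 mRNA is quantified by TaqMan qRT-PCR.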

CYP2C9 (gene 1559) = test: LTEA_HepaRG_CYP2C9: Life Technologies and Expression Analysis (LTEA) Assay for CYP2C9 using HepaRG (AID 2283484)
Procedure, shortened: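 Eight-point concentration-response (highest 100 uM, half-log dilutions) in HepaRG cells for 48 h; CYP2C9 expression by qRT-PCR normalized to ACTB, GAPDH, POLR2A. Bidirectional fit, DMSO baseline.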

CYP2E1 (gene 1571) = test: LTEA_HepaRG_CYP2E1: Life Technologies and Expression Analysis (LTEA) Assay for CYP2E1 using HepaRG (AID 2283485)
Procedure, shortened: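 Assay uses 48 h exposure of HepaRG hepatic cells, eight concentrations to 100 uM. Expression of CYP2E1 is quantified by TaqMan qRT-PCR with ACTB, GAPDH and POLR2A normalization; curves fitted in both directions relative to vehicle.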

CYP4A11 (gene 1579) = test: LTEA_HepaRG_CYP4A11: Life Technologies and Expression Analysis (LTEA) Assay for CYP4A11 using HepaRG (AID 2283486)
Procedure, shortened: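 HepaRG, 48 h chem exposure, 8 conc (100 uM top, half-log), 0.5% DMSO vehicle; qRT-PCR readout, housekeeping-gene normalized; bidirectional curve fit vs DMSO baseline.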

BCL2L11 (gene 10018) = test: LTEA_HepaRG_BCL2L11: Life Technologies and Expression Analysis (LTEA) Assay for Bcl-2 (BCL2L11) gene using HepaRG (AID 2283473)
Procedure, shortened: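 Read-out is BCL2L11 transcript level by qRT-PCR, normalized to three housekeeping genes and fitted bidirectionally against 0.5% DMSO vehicle. HepaRG cells received chemicals for 48 h in serum-free induction medium, 100 uM down in half-log dilutions.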

Measured: AC50

Sequence of Cytochrome P450 2C19 (Homo sapiens) (P33261 whole entry, looked up): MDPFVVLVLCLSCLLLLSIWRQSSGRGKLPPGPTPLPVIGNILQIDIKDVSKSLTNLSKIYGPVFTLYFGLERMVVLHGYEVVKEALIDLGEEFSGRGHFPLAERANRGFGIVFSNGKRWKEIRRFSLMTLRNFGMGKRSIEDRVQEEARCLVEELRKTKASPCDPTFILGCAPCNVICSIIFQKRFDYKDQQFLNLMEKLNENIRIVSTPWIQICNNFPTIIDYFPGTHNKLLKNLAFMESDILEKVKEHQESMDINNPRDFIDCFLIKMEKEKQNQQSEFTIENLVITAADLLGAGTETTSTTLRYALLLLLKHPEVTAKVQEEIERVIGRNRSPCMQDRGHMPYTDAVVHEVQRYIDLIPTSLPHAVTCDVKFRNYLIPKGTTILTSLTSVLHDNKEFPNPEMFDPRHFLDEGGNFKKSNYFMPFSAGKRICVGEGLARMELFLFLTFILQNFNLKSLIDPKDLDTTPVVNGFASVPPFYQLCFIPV
Sequence of Apoptosis regulator Bcl-2 (Homo sapiens) (P10415 whole entry, looked up): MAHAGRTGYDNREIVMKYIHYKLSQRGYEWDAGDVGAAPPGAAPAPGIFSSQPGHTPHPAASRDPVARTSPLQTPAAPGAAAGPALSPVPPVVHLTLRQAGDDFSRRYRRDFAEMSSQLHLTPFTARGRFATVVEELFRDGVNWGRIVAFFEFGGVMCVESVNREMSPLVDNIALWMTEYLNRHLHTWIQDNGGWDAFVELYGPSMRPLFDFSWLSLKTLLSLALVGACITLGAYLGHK
Sequence of Caspase-3 (Homo sapiens) (P42574 whole entry, looked up): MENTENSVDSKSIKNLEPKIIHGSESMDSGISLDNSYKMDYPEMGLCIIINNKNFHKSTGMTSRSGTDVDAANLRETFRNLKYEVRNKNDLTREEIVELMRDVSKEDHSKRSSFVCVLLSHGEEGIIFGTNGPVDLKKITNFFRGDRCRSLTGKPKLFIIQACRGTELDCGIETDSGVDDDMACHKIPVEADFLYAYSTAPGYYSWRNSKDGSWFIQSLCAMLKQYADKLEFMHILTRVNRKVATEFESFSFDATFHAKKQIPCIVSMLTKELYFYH

Clc1ccc(Cl)cc1
inactive: [1] | [2] | [3] | [4] | [5] | [6] | [7] | [8] | [9] | Caspase-3 (Homo sapiens) | [10] | [11] | [12] | [13] | [14] | CYP2C8 (gene 1558) | CYP2C9 (gene 1559) | CYP2E1 (gene 1571) | CYP4A11 (gene 1579)

Cc1cccc([N+](=O)[O-])c1
active: [13] 8.74 µM
inactive: [1] | [2] | [3] | [4] | [5] | [6] | BCL2L11 (gene 10018) | [7] | [8] | Caspase-3 (Homo sapiens) | [10] | [11] | [12] | [14] | CYP2C8 (gene 1558) | CYP2C9 (gene 1559) | CYP2E1 (gene 1571) | CYP4A11 (gene 1579)

ClC1=C(Cl)[C@]2(Cl)[C@@H]3[C@H]4C[C@H]([C@@H]5O[C@H]45)[C@@H]3[C@@]1(Cl)C2(Cl)Cl
active: [6] 31.1 µM | [7] 50 µM | [8] 9.92 µM | [13] 1.01 µM | [14] 2.63 µM | CYP2E1 (gene 1571) 22.6 µM | CYP4A11 (gene 1579) 24.6 µM
inactive: [1] | [2] | [3] | [4] | [5] | Caspase-3 (Homo sapiens) | [10] | [11] | [12] | CYP2C8 (gene 1558) | CYP2C9 (gene 1559)
